Test results reported in PubChem BioAssay AID463173 (ICCB-Longwood Screening Facility, Harvard Medical School, 2010).
The whole screen tested about 52,000 compounds, of which about 4,300 (8.3%) were called active. No stated cut-off is given here; in the data, active means survival mostly below about 52% (no sharp cut-off); inactive means mostly above about 56%. The entries come from a sample that favours actives as a whole.

system: DeltatarO mutant; assay: growth inhibition of S. aureus wild type versus tarO mutant, primary screen, teichoic acid synthesis inhibitors, RN4220, OD600 (AID 463173); settings: OD600, 18 h, stronger effect = lower value, screened at 18.75 µg/mL (by protocol)

Compound | survival
Cc1ccc(-n2ncc3c(=O)n(Cc4cccc(Cl)c4)cnc32)cc1C | 91% (inactive)
COc1ccccc1N1CCN(S(=O)(=O)c2ccc(-c3cnc(C4CC4)o3)cc2)CC1 | 113% (inactive)
CN(C)CCNC(=O)C(=O)NCC(c1cccnc1)N1CCN(c2ccccc2)CC1 (centres undefined) | 54% (active)
O=C1CCSC2(C(=O)N(Cc3ccc(F)cc3)c3ccccc32)N1c1ccc(F)c(F)c1 (centres undefined) | 83% (inactive)
Cc1sc2ncn(CC(=O)N3CCN(c4cccc(Cl)c4)CC3)c(=O)c2c1S(=O)(=O)N1CCC(C)CC1 | 149% (inactive)
CCOc1ccc(NCc2cccn2-c2nnc(N3CCC(C(=O)NC(C)c4ccccc4)CC3)s2)cc1 (centres undefined) | 74% (inactive)
CCCCSCCCNC(=O)c1cn(CC)c2ccc(S(=O)(=O)N(C)C3CCCCC3)cc2c1=O | 24% (active)
Cc1ccc(NC(=O)c2nc[nH]c2C(=O)N2CCCCC2)c(C(=O)c2ccccc2)c1 | 82% (inactive)
Cc1ccc(O)c(-c2n[nH]c3c2C(c2ccc(F)cc2)N(Cc2ccco2)C3=O)c1 (centres undefined) | 2% (active)
COc1ccc(-c2csc3ncnc(Nc4cccc(F)c4)c23)cc1 | 0% (active)
CN(C)CCNC(=O)Cn1nc(N2CCN(c3ccccc3)CC2)ccc1=O | 86% (inactive)
O=C(CSc1nccn1Cc1ccccc1)NC1CCCC1 | 69% (inactive)
CCC(C(=O)Nc1ccc(C(=O)OC)cc1)n1nc(-c2ccc(C)c(C)c2)ccc1=O (centres undefined) | 86% (inactive)
COc1ccc(-c2ccnc3c(-c4ccc(F)cc4)c(C)nn23)cc1OC | 88% (inactive)
COc1ccccc1N1CCN(CCCNC(=O)c2cnn(-c3cccc(Cl)c3)c2C2CCN(C(=O)OC(C)(C)C)CC2)CC1 | 87% (inactive)
O=C(Nc1ccc(F)c(F)c1)c1cc(S(=O)(=O)NC2CCCC2)ccc1F | 118% (inactive)
COc1ccc(OC)c(C2CC(=O)c3c([nH]c(C(=O)OC4CCC(C)CC4)c3C)C2)c1 (centres undefined) | 81% (inactive)
O=C(CSc1nnc(-c2ccccc2)c(-c2ccccc2)n1)Nc1ccccc1Cl | 75% (inactive)
Cc1nn2c(=O)cc(COC(=O)c3ccccc3NC(=O)c3ccccc3C)nc2s1 | 104% (inactive)
Cc1nn(-c2ccccc2)c(OC(=O)C(C)(C)C)c1Sc1ccccc1 | 62% (inactive)

Compound | survival
N/N=C1\C(=N/O)CCc2nonc21 | 95% (inactive)
Cc1ccc2oc(-c3ccc(C)c(NC(=O)c4ccc(C(C)(C)C)cc4)c3)nc2c1 | 136% (inactive)
CC(=O)N1CCCc2cc(S(=O)(=O)N3CCCC(C(=O)NCc4ccccc4Cl)C3)ccc21 (centres undefined) | 95% (inactive)
CCc1cccc(NC(=O)Nc2ccc3c(c2)N(C)C(=O)c2ccccc2S3)c1 | 26% (active)
Cc1ccc(NC(=O)CCCn2c(=O)c3cccn3c3ccccc32)c(C)c1 | 49% (inactive)
CCCCC(=O)OC1=C(C(=O)c2ccccc2)N(CC)S(=O)(=O)c2ccccc21 | 52% (inactive)
COC(=O)c1c(NC(=O)c2cc(=O)c3c(C)cc(C)cc3o2)sc2c1CCCC2 | 61% (inactive)
CCn1cc(C(=O)N2CCN(c3ccc(F)cc3)CC2)c(=O)c2cc(S(=O)(=O)N(C)C3CCCCC3)ccc21 | 73% (inactive)
COc1ccc(N2CCN(S(=O)(=O)c3csc(C(N)=O)c3)CC2)cc1 | 90% (inactive)
O=C(CCN1CCOCC1)N1N=C(c2ccccc2)CC1c1ccco1 (centres undefined) | 89% (inactive)
COCCN1C(=O)c2[nH]nc(-c3cc(C)ccc3O)c2C1c1ccc(C(C)C)cc1 (centres undefined) | 1% (active)
COc1ccc(C)cc1NC(=O)c1ccc(NS(=O)(=O)c2c(C)noc2C)cc1 | 83% (inactive)
Cn1c(-c2cccc(Br)c2)cnc1NCc1cccc(F)c1 | 28% (active)
CCOc1ccc(CNC(=O)c2ccccc2NC(=O)c2nsc3ccccc23)cc1 | -5% (active)
CCCNC(=O)c1c2c(nc3ccccc13)C(=O)N(C1CCCCC1)C2 | 75% (inactive)
CCNc1nc2c(c(=O)n(C)c(=O)n2C)n1CC(O)COc1ccccc1 (centres undefined) | 61% (inactive)
CCCN(C(=O)c1cn(C)c(=O)c2ccccc12)c1ccccc1C | 79% (inactive)
CCCCN(C)c1ncnc2c1cnn2-c1cccc(Cl)c1 | 101% (inactive)
CCOC(=O)c1c(-c2ccc(C)cc2)csc1NC(=O)c1cc(=O)c2cc(C)ccc2o1 | 42% (active)
O=C(COc1ccccc1Cl)Nc1cc(-c2ccccc2F)nn1-c1ccccc1 | 91% (inactive)

Compound | survival
Cc1cccc(-c2nc3nc(C)cc(NCc4ccccc4Cl)n3n2)c1 | 74% (inactive)
Cc1ccccc1CNC(=O)C(C)n1nc(C)n2c(cc3occc32)c1=O (centres undefined) | 68% (inactive)
Cc1cc(C)c(NC(=O)C(=O)NCCc2csc(-c3ccc(F)cc3)n2)c(C)c1 | 67% (inactive)
CCOc1cc(CNCCSc2nnnn2C)cc(Cl)c1OCc1ccc(Cl)cc1 | 2% (active)
CCOc1ccc(CNC(=O)CCCn2c(=O)c3cccn3c3ccccc32)cc1 | 55% (inactive)
Cc1ccc(Nc2cc(-c3ccccc3)nc(C)n2)cc1 | 24% (active)
Cc1ccccc1CN1c2ccccc2-c2nc(SCC(=O)NCCc3ccccc3)ncc2S1(=O)=O | 66% (inactive)
CCOc1ccccc1N(C)C(=O)NCc1noc2ccccc12 | 108% (inactive)
COc1cccc(C(=O)N2c3ccc(C)cc3C(C)(c3ccccc3)CC2(C)C)c1 (centres undefined) | -5% (active)
Cc1ccc(-n2ncc(C(=O)NCc3ccccc3)c2C2CCN(C(=O)OC(C)(C)C)CC2)cc1 | 94% (inactive)
N#Cc1ccccc1NC(=O)CSc1ncn[nH]1 | 164% (inactive)
CCOC(=O)c1c(NC(=O)/C=C/c2ccc(OCC)c(OC)c2)sc2c1CCC2 | 56% (inactive)
Cc1cc(=O)n(Cc2cccc(Cl)c2)c2c1c(C)nn2C | 102% (inactive)
CCOCCCn1c(=N)c(S(=O)(=O)c2ccccc2)cc2c(=O)n3cc(C)ccc3nc21 | 88% (inactive)
CC(C)n1c(C(=O)OC(C(=O)NCc2ccco2)c2cccnc2)cc2sccc21 (centres undefined) | 88% (inactive)
COCCCNC(=O)c1ccc(CSc2nc3cccnc3n2Cc2ccc(OC)cc2)cc1 | 107% (inactive)
CCOc1ccc(C(=O)Nc2nc(-c3ccc(Br)cc3)ns2)cc1 | 76% (inactive)
CC(C)Cn1c(-c2ccc(S(=O)(=O)N3CCCC3)cc2)csc1=Nc1ccccc1 | 58% (inactive)
COc1ccccc1NC(=O)c1sc2nc(-c3cc4ccccc4oc3=O)[nH]c(=O)c2c1C | 106% (inactive)
